What all share (format): functional
Assay [1] has as its target Solute carrier family 2, facilitated glucose transporter member 1 (Homo sapiens) (UniProt P11166). Description: ST_JUDE_LEISH: Cytotoxicity at 2uM final concentration against transgenic Leishmania Mexicana promastigotes LmGLUT1 that are glucose transport deficient and complemented with the human glucose transporter GLUT1. Activity is measured by DNA content using SYBR green in vitro.

The target in assay [2] is Hexose transporter 1 (Plasmodium falciparum) (UniProt O97467). Description: ST_JUDE_LEISH: Cytotoxicity at 2uM final concentration against transgenic Leishmania Mexicana promastigotes LmPfHT that are glucose transport deficient and complemented with the Plasmodium falciparum hexose transporter. Activity is measured by DNA content using SYBR green in vitro.
Assay [3] concerns the target Glucose transporter (Leishmania mexicana) (UniProt O61059). Briefly: ST_JUDE_LEISH: Cytotoxicity at 2uM final concentration against transgenic Leishmania Mexicana promastigotes LmGT2 that are glucose transport deficient and complemented with the L. Mexicana glucose transporter 2. Activity is measured by DNA content using SYBR green in vitro.

The source of these data is ChEMBL document CHEMBL3433997, “St. Jude Leishmania screening dataset” (2016).

Solute carrier family 2, facilitated glucose transporter member 1 (Homo sapiens), sequence (P11166 whole entry): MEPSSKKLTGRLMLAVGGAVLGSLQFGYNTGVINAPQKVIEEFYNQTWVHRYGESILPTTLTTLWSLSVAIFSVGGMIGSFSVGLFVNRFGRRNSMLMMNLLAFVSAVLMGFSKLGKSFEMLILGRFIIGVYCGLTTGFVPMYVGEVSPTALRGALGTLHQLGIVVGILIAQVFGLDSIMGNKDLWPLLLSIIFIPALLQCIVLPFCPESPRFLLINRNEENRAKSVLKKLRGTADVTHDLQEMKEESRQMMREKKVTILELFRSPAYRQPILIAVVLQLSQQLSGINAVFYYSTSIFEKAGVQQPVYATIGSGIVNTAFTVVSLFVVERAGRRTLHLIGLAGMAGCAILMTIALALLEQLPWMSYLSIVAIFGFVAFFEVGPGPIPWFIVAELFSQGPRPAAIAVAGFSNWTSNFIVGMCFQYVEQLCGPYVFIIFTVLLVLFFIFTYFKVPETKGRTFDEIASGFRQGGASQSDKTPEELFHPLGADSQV

`CN1CCN(c2cccc(Nc3nccc(NCC(O)c4ccccc4)n3)c2)CC1` (stereo unspecified): the figures for the inhibition in assay [1], in assay [2] and in assay [3] were 1.83%, 1.6% and 0.06%, respectively.

As to `O=C(C=Cc1ccc(C(=O)Nc2ccc(C3=NCCN3)cc2)cc1)Nc1ccc(C2=NCCN2)cc1`, the inhibition in assay [1] is 5.16%; in assay [2], 5.38%; in assay [3], 5.13%.

Turning to `Cc1cc(N2CCCC2)nc(Nc2ccc(NC(=O)C(C)(C)C)cc2)n1`, the inhibition is 0.4% in assay [1], 2.7% in assay [2] and -0.65% in assay [3].

For `Cc1ccc(C(=O)Nc2ccc(-c3nc4ccccc4[nH]3)cc2)cc1S(=O)(=O)N1CCOCC1`, the figures for the inhibition in assay [1], in assay [2] and in assay [3] were 2.29%, 1.71% and 0.77%, respectively.

Regarding `CC(=O)Nc1ccc(CN2CCC(NC(=O)c3ccc(-c4cccc(F)c4)s3)CC2)cc1`, the figures for the inhibition in assay [1], in assay [2] and in assay [3] were 1.73%, 0.06% and 0.34%, respectively.

With `CN1CCC(NCc2cccc(-c3ccc(S(=O)(=O)NCc4ccccc4)c(F)c3)c2)CC1`, the inhibition in assay [1] came to 2.09%; in assay [2], 3.75%; in assay [3], 4.35%.

As for `Cc1ccc(NC(=O)c2ccc(CN3CCCN(Cc4cccc(O)c4)CC3)cc2)cc1C`, the inhibition worked out at 0.9% in assay [1], 0.45% in assay [2] and 4.65% in assay [3].

Turning to `COc1ccc(CNC2CCN(C)CC2)cc1-c1ccc(S(=O)(=O)NCCc2ccccn2)cc1`, the results for the inhibition in assay [1], in assay [2] and in assay [3] were -0.85%, 0.85% and -0.1%, respectively.

For `O=C(/C=C/c1ccc(Cl)c(Cl)c1)NC1CCC(CN2CCC(c3c[nH]c4ccncc34)CC2)CC1` (stereo unspecified), the inhibition worked out at 0.22% in assay [1], 0.56% in assay [2] and 0.65% in assay [3].

For `CN1CCC(N2CCN(c3ccc4c(=O)nc(CCc5cccc(F)c5F)n(CC(=O)N(C)Cc5ccc(-c6ccc(C(F)(F)F)cc6)cc5)c4n3)CC2)CC1`, the inhibition in assay [1] was -0.12%; in assay [2], 0.33%; in assay [3], 6.67%.

As for `CCCCCCCn1c(=N)n(CC(O)c2ccc(Cl)c(Cl)c2)c2ccccc21` (stereo unspecified), the inhibition in assay [1] is 8.14%; in assay [2] it was 7.92%; in assay [3] it was 13.2%.

Turning to `CC(=O)Nc1ccc(C(=O)Nc2ccc(-c3cccc(-c4nc5cccc(C)c5[nH]4)c3)cc2)cn1`, the inhibition was -3.82% in assay [1], -0.04% in assay [2] and -3.28% in assay [3].

Regarding `CCc1ccc(CNCC(CCNc2cc(=O)c3ccccc3[nH]2)NCc2cc(Br)cc(Br)c2)o1` (stereo unspecified), the inhibition in assay [1] was -1.12%; in assay [2], 1.71%; in assay [3] it was -0.33%.

For `COc1ccc(-c2cccc(NC(=O)c3cccc(C#N)c3)c2)cc1CN1CCCN(C)CC1`, the inhibition in assay [1] came to 1.45%; in assay [2], 1.13%; in assay [3], 5.93%.

As to `CC(=O)Nc1ncc(C(=O)Nc2cccc(-c3ccc(-c4nc5cc(C(F)(F)F)ccc5[nH]4)cc3)c2)s1`, the inhibition in assay [1] was 2.37%; in assay [2] it was 0.89%; in assay [3] it was -0.63%.

As for `C/C=C/COc1ccc2ccccc2c1CNCCCCCCCCNCc1c(OC/C=C/C)ccc2ccccc12`, the figures for the inhibition in assay [1], in assay [2] and in assay [3] were 16.7%, 7.28% and 1.19%, respectively.

`COc1cc(F)c2ncc(Cl)c(CCN3CCC(NCc4ccc5c(c4)NC(=O)CS5)CC3)c2c1`: the inhibition in assay [1] is 15.1%; in assay [2], 18.3%; in assay [3], 8.82%.

On to `CCOC(=O)c1cnc2cc(N3CCCC3)c(Cl)cc2c1OCC`, for which the inhibition in assay [1] was 1.28%; in assay [2] it was -0.81%; in assay [3], 0.52%.

As for `CN1C(C)(C)CC(NC(=O)c2ccc(-c3nc4cc(Cl)ccc4[nH]3)cc2)CC1(C)C`, the inhibition in assay [1] is 1.69%; in assay [2], 2.24%; in assay [3], 2.7%.

As for `CCN(CC)S(=O)(=O)c1ccc(C=CC(=O)Nc2cc(Cl)ccc2N2CCOCC2)cc1`, the inhibition came to 6.36% in assay [1], 4.63% in assay [2] and 5.02% in assay [3].

`CCCCCOc1ccc(C(O)C(CN2CCCCC2)c2ccccc2)cc1` (stereo unspecified): the inhibition in assay [1] was found to be 5.64%; in assay [2], 4.91%; in assay [3], 5.39%.

Turning to `COc1cccc(-c2nn(C)c3sc(C(=O)NCCN4CCN(c5ccccc5F)CC4)cc23)c1`, the inhibition in assay [1] is -0.88%; in assay [2], 2.01%; in assay [3], 0.29%.

As to `Cc1nc(NCc2ccccc2)cc(Nc2cc(NCc3ccccc3)nc(C)n2)n1`, the inhibition in assay [1] is 4.26%; in assay [2], 3.76%; in assay [3], 1.98%.

`COc1ccc(CNCc2cccc(-c3cccc(-c4nc5cc(F)ccc5[nH]4)c3)c2)cc1`: the values for the inhibition in assay [1], in assay [2] and in assay [3] were 2.28%, 0.55% and -0.04%, respectively.

In the case of `COc1c(F)ccc2ncc(Cl)c(CCN3CCC(NCc4ccc5c(n4)NC(=O)CS5)CC3)c12`, the inhibition in assay [1] was 6.45%; in assay [2], 6.77%; in assay [3] it was -2.91%.

As to `CCOc1ccc2c(c1)N(C(=O)C=Cc1ccccc1)C(C)(C)c1ssc(=S)c1-2`, the inhibition in assay [1] came to 0.5%; in assay [2] it was 0.43%; in assay [3] it was 0.85%.

As for `CNCCCn1c(N(C)C)nc2cc(-n3cnc4cc(-c5ccc(Cl)cc5)sc4c3=O)ccc21`, the inhibition in assay [1] came out at 3.3%; in assay [2] it was 3.48%; in assay [3] it was 3.76%.

As to `O=S(=O)(NCCN1CCCC1)c1ccc(-c2ccc(CN3Cc4ccccc4C3)cc2)s1`, the inhibition in assay [1] was -0.63%; in assay [2], -0.5%; in assay [3] it was -2.59%.

As to `N=C(N)NC(=O)Nc1cc(Cl)c(Cl)c(Br)c1`, the values for the inhibition in assay [1], in assay [2] and in assay [3] were 6.7%, 5.82% and 2.08%, respectively.

Consider `Fc1ccc2[nH]c(-c3ccc(-c4ccc(CNCCc5cccnc5)cc4)s3)nc2c1`, for which the inhibition was 6.23% in assay [1], 3.19% in assay [2] and 3.21% in assay [3].

Take `COc1ccc(CNC2CCCC2)cc1-c1ccc(S(=O)(=O)NCCN2CCCC2)s1`: the figures for the inhibition in assay [1], in assay [2] and in assay [3] were 1.79%, 2.89% and 3.68%, respectively.

`COC(=O)c1ccc2nc(-c3ccc(C(=O)NC4CCN(Cc5ccccc5)CC4)s3)[nH]c2c1`: the figures for the inhibition in assay [1], in assay [2] and in assay [3] were 6.63%, 10.5% and 8.06%, respectively.

In general, inhibition refers to the drop in the measured response relative to a control, in per cent.
